Where “and” joins values, the source holds several entries; their conditions need not be identical. Equal entries are not always repeated. Results filed as inconclusive are left out. Calls of active or inactive are those of the source. Unless noted, calls come from the whole dose curve; as a rule, active = well fitted curve in the direction sought with a large enough effect; inconclusive = small, poorly fitted or top-dose-only effect, or another doubt; inactive = no such curve, though single readings can be large; an effect the other way counts as inactive or inconclusive.
Assays:
[1] = qHTS assay for small molecule disruptors of the mitochondrial membrane potential - 1 hr assay (AID 651754; calls by dose curve; note: % is set by controls: 0 for no effect and ±100 for the full control effect; nearly all actives have a fitted effect of over 35% in size)
In short: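 HepG2 cells, attached overnight, were exposed to compound for 1 hr at 37C, then stained 30 min with a potentiometric dye. Ratio of red aggregate (590nm) to green monomer (535nm) fluorescence reports membrane potential; collapse shifts signal toward green.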

[2] = qHTS assay for small molecule disruptors of the mitochondrial membrane potential - 5 hr assay (AID 651755; calls by dose curve; note: % is set by controls: 0 for no effect and ±100 for the full control effect; nearly all actives have a fitted effect of over 40% in size)
In short: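 HepG2 cells (2,000/well), attached overnight, exposed to compound 5 hr at 37C, then Mito-MPS dye 30 min. Fluorescence read for monomers (490/535 nm) and aggregates (540/590 nm).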

[3] = target: Tumor necrosis factor (Homo sapiens) (UniProt P01375); test: qHTS assay to identify small molecules that stimulate Tumor Necrosis Factor-alpha (TNF-alpha) secretion (AID 651757; active = well fitted curve in the direction sought with a large enough effect in the signal ratio; the % refers to the signal ratio; note: 0% is about no effect)
In short: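 THP-1 cells (3000/well) exposed to compounds 17 hrs at 37 C. Secreted TNF-alpha detected by HTRF with cryptate- and XL665-labeled anti-TNF-alpha antibodies after 3 hr at room temperature.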

[4] = qHTS assay for environmental chemicals that activate the Aryl hydrocarbon Receptor (AhR) signaling pathway (AID 651777); details: 1A2-DRE human hepatoma cells, luciferase, 24 h; activation: active compounds read high; note: % of control where 0% means no effect; nearly all actives have a fitted effect of over 15% in size
In short: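 Following a 24 hr incubation with test chemicals at 37 C and 5% CO2, 1A2-DRE human hepatoma cells received One-Glo reagent; after 30 min at room temperature, luciferase output reflected CYP1A2 induction via AhR.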

[5] = target: Peroxisome proliferator-activated receptor alpha (Homo sapiens) (UniProt Q07869); test: qHTS assay for small molecule agonists of the peroxisome proliferator-activated receptor alpha (PPARalpha) signaling pathway (AID 651778); details: PathHunter PPARalpha complementation, chemiluminescence, 6 h; active compounds read high; note: % of control where 0% means no effect
In short: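 Enzyme-fragment complementation assay in which ligand-bound PPARalpha translocates and forms an active enzyme that generates chemiluminescence. Cells were plated overnight, exposed to compound for 6 hr at 37 C, and then given detection reagent for 60 min at room temperature.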

[6] = target: Nuclear receptor ROR-gamma (Homo sapiens) (UniProt P51449); test: qHTS assay for small molecule antagonists of the retinoid-related orphan receptor gamma (ROR-gamma) signaling pathway (AID 651802);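 note: luciferase reporter luminescence driven by ROR response element; series mostly up to about 92 µM; % is set by controls: 0 for no effect and ±100 for the full control effect; nearly all actives have a fitted effect of over 60% in size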
In short: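 CHO cells with TET-inducible ROR-gamma and RORE-luciferase reporter, dosed then doxycycline-induced. After 16 h at 37C, One-Glo luminescence read; decreased signal indicates antagonism.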

[7] = qHTS assay for small molecule agonists of the antioxidant response element (ARE) signaling pathway measured by Nrf2-dependant transcriptional activity (AID 720636; active = well fitted curve in the direction sought with a large enough effect in the repeat runs; an effect the other way counts as inactive or inconclusive;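 note: HepG2 cells with an ARE-driven luciferase reporter; % of control where 0% means no effect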)
In short: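 ONE-Glo luminescence, read 30 min after reagent addition at room temperature, reflected ARE reporter activity in HepG2 cells that had been incubated with compound for 16 hr at 37 C in 1% dialyzed FBS.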

[8] = qHTS assay for small molecule antagonists of the retinoid-related orphan receptor gamma (ROR-gamma) signaling pathway - cell viability counter screen (AID 720652; active = well fitted curve in the direction sought with a large enough effect in the repeat runs; an effect the other way counts as inactive or inconclusive;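 note: series mostly up to about 92 µM; compound exposure lasted 16 hr before ATP read; % is set by controls: 0 for no effect and ±100 for the full control effect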)
In short: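 CHO cells carrying TET-inducible ROR and RORE-luciferase reporter, plated 5 hr, then dosed with compound plus doxycycline. After 16 hr at 37 C, viability read as intracellular ATP by CellTiter-Glo luminescence.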

[9] = qHTS assay for small molecule agonists of the antioxidant response element (ARE) signaling pathway measured by Nrf2-dependant transcriptional activity - cell viability counter screen (AID 720653; active = well fitted curve in the direction sought with a large enough effect in the repeat runs; an effect the other way counts as inactive or inconclusive; note: % is set by controls: 0 for no effect and ±100 for the full control effect); details: ARE-bla HepG2 viability, CellTiter-Glo ATP luminescence, 16 h; active compounds read low
In short: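 ARE-bla HepG2 cells treated with compounds for 16 h at 37C; this counter screen measures viability as intracellular ATP by CellTiter-Glo luminescence after 30 min at room temperature.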

[10] = qHTS assay for cell viability of HEK293 cells (AID 743288); details: ATP luminescence (CellTiter-Glo), 18 h, active compounds read low; note: % is set by controls: 0 for no effect and ±100 for the full control effect; nearly all actives have a fitted effect of over 50% in size
In short: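 Parental HEK293 cells, 2,000 per well, preincubated at least 5 h at 37 C, then exposed to compounds in DMSO for 18 h at 37 C. Viability by CellTiter-Glo ATP luminescence after 30 min at room temperature.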

[11] = qHTS assay for cell viability of the p53RE-bla HCT-116 cell line (AID 743292); note: % is set by controls: 0 for no effect and ±100 for the full control effect; nearly all actives have a fitted effect of over 55% in size
In short: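 After plating at 4,000 cells per well and a 5 h rest at 37 C, HCT-116 cells carrying p53RE-bla received test chemicals in DMSO. Sixteen hours later at 37 C, CellTiter-Glo was added and luminescence recorded following 30 min at room temperature.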

[12] = target: Nuclear receptor subfamily 1 group I member 2 (Rattus norvegicus) (UniProt Q9R1A7); test: qHTS assay for small molecule activators of the rat pregnane X receptor (rPXR) signaling pathway (AID 651751; call rule not given here; note: 0% is about no effect); details: rPXR reporter cells, luciferase (One-Glo), 24 h
[13] = qHTS assay for small molecule activators of the human pregnane X receptor (PXR) signaling pathway (AID 720659; call rule not given here; note: 0% is about no effect)
[14] = qHTS assay to identify small molecules that stimulate interleukin-8 (IL-8) secretion (AID 651758; active = well fitted activation curve with a large enough effect in the signal ratio; the % refers to the signal ratio; note: 0% is about no effect)
In short: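 THP-1 cells (2000/well) exposed to compound 16 h at 37 C; secreted IL-8 then detected by HTRF with cryptate- and XL665-labelled anti-IL-8 antibody pair after 1-3 h at room temperature.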

Sequence of Nuclear receptor subfamily 1 group I member 2 (Rattus norvegicus) (Q9R1A7 whole entry, looked up): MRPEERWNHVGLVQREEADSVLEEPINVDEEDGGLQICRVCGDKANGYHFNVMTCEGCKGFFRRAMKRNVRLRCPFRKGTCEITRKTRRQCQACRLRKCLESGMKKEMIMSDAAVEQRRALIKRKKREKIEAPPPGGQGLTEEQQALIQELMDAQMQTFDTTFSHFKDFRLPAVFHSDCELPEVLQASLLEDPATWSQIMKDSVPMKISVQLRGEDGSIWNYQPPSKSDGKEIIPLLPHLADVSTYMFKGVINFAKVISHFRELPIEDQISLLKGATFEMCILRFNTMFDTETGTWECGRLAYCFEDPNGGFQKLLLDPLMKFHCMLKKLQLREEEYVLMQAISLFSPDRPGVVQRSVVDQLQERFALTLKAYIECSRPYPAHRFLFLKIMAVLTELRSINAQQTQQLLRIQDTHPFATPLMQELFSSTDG
Sequence of Peroxisome proliferator-activated receptor alpha (Homo sapiens) (Q07869 whole entry, looked up, the tested form may be a part): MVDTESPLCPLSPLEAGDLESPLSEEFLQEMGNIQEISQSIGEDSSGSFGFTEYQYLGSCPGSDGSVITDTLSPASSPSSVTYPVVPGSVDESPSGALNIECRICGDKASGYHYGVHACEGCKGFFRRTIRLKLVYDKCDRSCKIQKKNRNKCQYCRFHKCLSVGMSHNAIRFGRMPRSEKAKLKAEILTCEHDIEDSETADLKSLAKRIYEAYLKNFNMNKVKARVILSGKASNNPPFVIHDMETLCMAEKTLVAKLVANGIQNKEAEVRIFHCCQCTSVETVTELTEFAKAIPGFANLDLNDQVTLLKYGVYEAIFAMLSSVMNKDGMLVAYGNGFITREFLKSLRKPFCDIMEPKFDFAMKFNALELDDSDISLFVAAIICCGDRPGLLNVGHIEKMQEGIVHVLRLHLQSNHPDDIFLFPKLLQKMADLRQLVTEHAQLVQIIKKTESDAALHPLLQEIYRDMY
Sequence of Nuclear receptor ROR-gamma (Homo sapiens) (P51449 whole entry, looked up): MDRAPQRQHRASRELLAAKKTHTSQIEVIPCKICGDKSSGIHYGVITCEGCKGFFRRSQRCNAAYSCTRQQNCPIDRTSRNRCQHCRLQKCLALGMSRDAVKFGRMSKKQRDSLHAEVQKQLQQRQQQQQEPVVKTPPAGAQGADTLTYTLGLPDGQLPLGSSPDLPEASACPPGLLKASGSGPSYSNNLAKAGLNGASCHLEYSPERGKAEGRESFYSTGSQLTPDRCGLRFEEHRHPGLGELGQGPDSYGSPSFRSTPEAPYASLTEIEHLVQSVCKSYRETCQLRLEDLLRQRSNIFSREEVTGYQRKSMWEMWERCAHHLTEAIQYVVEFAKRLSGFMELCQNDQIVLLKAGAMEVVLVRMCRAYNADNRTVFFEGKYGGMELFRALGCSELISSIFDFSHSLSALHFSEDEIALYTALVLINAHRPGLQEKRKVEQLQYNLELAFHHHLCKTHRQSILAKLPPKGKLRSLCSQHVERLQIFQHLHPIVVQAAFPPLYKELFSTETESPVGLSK
Sequence of Tumor necrosis factor (Homo sapiens) (P01375 whole entry, looked up): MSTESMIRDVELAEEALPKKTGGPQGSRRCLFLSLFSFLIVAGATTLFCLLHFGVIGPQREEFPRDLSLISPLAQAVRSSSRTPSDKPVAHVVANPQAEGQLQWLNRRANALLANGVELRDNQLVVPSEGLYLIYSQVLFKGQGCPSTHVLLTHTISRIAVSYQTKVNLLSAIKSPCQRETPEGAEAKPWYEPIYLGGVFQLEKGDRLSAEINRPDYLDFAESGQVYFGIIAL

O=[N+]([O-])c1c(Cl)cc(Cl)cc1Cl
inactive: Potency [1] | Potency [2] | Potency [3] | activation [4] 0.0842% | max response [5] 0.895% | Potency [6] | outcome [7] | Potency [8] | max response [9] -2.01% | max response [10] 8.66% | Potency [11] | max response [12] 9.05% | outcome [13]

C=C(C)C(N)=O
inactive: Potency [1] | Potency [2] | Potency [3] | activation [4] -1.72% | max response [5] -6.13% | Potency [6] | outcome [7] | Potency [8] | max response [9] -10.7% | max response [12] 2.1% | outcome [13]

CCCC(Cl)CCCC(Cl)CCC(Cl)CCC(Cl)CCC(Cl)CCCC(Cl)CCC (stereo unspecified)
inactive: Potency [1] | Potency [2] | Potency [3] | activation [4] -0.261% | max response [5] -3.72% | Potency [6] | outcome [7] | Potency [8] | max response [9] -6.05% | max response [10] 8.25% | Potency [11] | max response [12] 2.04% | outcome [13]

NC(=S)NNC(N)=S
inactive: Potency [1] | Potency [2] | Potency [3] | activation [4] 0.955% and 1.28% | max response [5] 0.409% and -1.13% | Potency [6] | outcome [7] | Potency [8] | max response [9] 1.26% and -5.12% | max response [10] -2.43% and -16.6% | Potency [11] | max response [12] -3.78% and 5.23% | outcome [13]

CC(C)CCOC(=O)/C=C/c1ccccc1
inactive: Potency [1] | Potency [2] | Potency [3] | activation [4] 0.411% | max response [5] 0.372% | Potency [6] | outcome [7] | Potency [8] | max response [9] 5.13% | max response [10] -10.1% | max response [12] 0.15% | outcome [13]

O=C(Cl)c1ccccc1[N+](=O)[O-]
inactive: Potency [1] | Potency [2] | Potency [3] | activation [4] 0.05% | max response [5] 3.57% | Potency [6] | outcome [7] | Potency [8] | max response [9] 18.8% | max response [10] -5.53% | Potency [11] | max response [12] 1.88% | outcome [13]

C(=C/c1ccccc1)/c1ccccc1
inactive: Potency [1] | Potency [2] | Potency [3] | activation [4] 1.55% | max response [5] 5.49% | Potency [6] | outcome [7] | Potency [8] | max response [9] 5.32% | max response [12] 0.267% | outcome [13]

O=C1OC(=O)c2c(Cl)c(Cl)c(Cl)c(Cl)c21
inactive: Potency [1] | Potency [2] | Potency [3] | activation [4] 0.646% and 1.03% | max response [5] 0.893% and -0.287% | Potency [6] | outcome [7] | Potency [8] | max response [9] 1.45% and 13.5% | max response [10] 5.35% and -3.52% | max response [12] 0.139% and -2.42% | outcome [13]

O=C(O)c1ccccc1C(=O)O
inactive: Potency [1] | Potency [2] | Potency [3] | Potency [14] | max response [5] 0.653% | outcome [7] | Potency [8] | max response [9] -3.39% | max response [10] -4.91% | Potency [11] | max response [12] -4.53% | outcome [13]

CCC(C)(C)OC
inactive: Potency [1] | Potency [2] | Potency [3] | activation [4] 0.579% | max response [5] -8.98% | Potency [6] | outcome [7] | Potency [8] | max response [9] -14.5% | max response [10] -19.7% | Potency [11] | max response [12] -4.5% | outcome [13]

O=[N+]([O-])c1ccccc1CCO
inactive: Potency [1] | Potency [2] | Potency [3] | activation [4] 0.213% | max response [5] -1.29% | Potency [6] | outcome [7] | Potency [8] | max response [9] -3.69% | max response [10] -3.96% | Potency [11] | max response [12] 5.68% | outcome [13]

CCOCCOCC
inactive: Potency [1] | Potency [2] | Potency [3] | activation [4] 1.1% | max response [5] -2.27% | Potency [6] | outcome [7] | Potency [8] | max response [9] 5.13% | max response [10] 0.474% | max response [12] -2.52% | outcome [13]

O=C1NC(=O)c2cc([N+](=O)[O-])ccc21
inactive: Potency [1] | Potency [2] | Potency [3] | activation [4] -0.349% | max response [5] -3.3% | Potency [6] | outcome [7] | Potency [8] | max response [9] -3.07% | max response [10] -4.71% | max response [12] 1.8% | outcome [13]

C1COC1
inactive: Potency [1] | Potency [2] | Potency [3] | activation [4] -0.727% | max response [5] 0.481% | Potency [6] | outcome [7] | Potency [8] | max response [9] -0.519% | max response [10] 7.71% | Potency [11] | max response [12] -0.345% | outcome [13]

CCCCCCC(=O)O
inactive: Potency [1] | Potency [2] | Potency [3] | activation [4] 0.903% | max response [5] 14.5% | Potency [6] | outcome [7] | Potency [8] | max response [9] -2.08% | max response [10] -7.36% | Potency [11] | max response [12] -2.97% | outcome [13]
